In PubChem BioAssay AID1159580 (chemical genetic matrix, 2015):
Screen size: about 5,500 compounds; about 2,000 (36%) were called active. About 18% were inconclusive and are not listed. Cut-off read from the data, not from the text of the source: active = normalized growth mostly below about 0.91 (no sharp cut-off); inconclusive = no clear call, values can overlap the other calls; inactive = mostly above about 0.92. Some of the results follow.

Assay: chemical genetic growth profiling, strain panel (AID 1159580);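 note: tested at 20 µM; growth read once vehicle control cultures reached saturation at 30 °C; 1 = growth at the plate median or of vehicle wells; lower values mean less growth of the strain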
Settings: growth OD

Measured: normalized growth

Cn1c(=O)c2c(ncn2CCO)n(C)c1=O
inactive: S. cerevisiae deletion strains, locus YJR075W, strain HOC1, stronger effect = lower value 1 | S. cerevisiae deletion strains, locus YKL009W, strain mrt4, stronger effect = lower value 0.99 | S. cerevisiae deletion strains, locus YKL068W, stronger effect = lower value 0.991 | S. cerevisiae deletion strains, locus YKL085W, strain MDH1 (second series), stronger effect = lower value 0.993 | S. cerevisiae deletion strains, locus YKL085W, strain MDH1, stronger effect = lower value 0.993 | S. cerevisiae deletion strains, locus YKL160W, strain elf1, stronger effect = lower value 1.02 | S. cerevisiae deletion strains, locus YKL190W, strain CNB1, stronger effect = lower value 1 | S. cerevisiae deletion strains, locus YKR001C, strain vps1, stronger effect = lower value 0.997 | S. cerevisiae deletion strains, locus YKR026C, strain gcn3, stronger effect = lower value 1.02 | S. cerevisiae deletion strains, locus YKR091W, strain srl3, stronger effect = lower value 1.02 | S. cerevisiae deletion strains, locus YLL001W, strain dnm1, stronger effect = lower value 0.993 | S. cerevisiae deletion strains, locus YLL026W, stronger effect = lower value 1.02 | S. cerevisiae deletion strains, locus YLL041C, strain sdh2, stronger effect = lower value 1.02 | S. cerevisiae deletion strains, locus YLR027C, strain aat2, stronger effect = lower value 1.01 | S. cerevisiae deletion strains, locus YLR039C, strain RIC1, stronger effect = lower value 1.02 | S. cerevisiae deletion strains, locus YLR058C, strain SHM2, stronger effect = lower value 1.01 | S. cerevisiae deletion strains, locus YLR102C, strain apc9, stronger effect = lower value 0.997 | S. cerevisiae deletion strains, locus YLR113W, strain HOG1, stronger effect = lower value 0.988 | S. cerevisiae deletion strains, locus YLR221C, strain rsa3, stronger effect = lower value 1.01 | S. cerevisiae deletion strains, locus YLR258W, strain gsy2, stronger effect = lower value 1.02 | S. cerevisiae deletion strains, locus YLR262C, strain YPT6 (second series), stronger effect = lower value 1.08 | S. cerevisiae deletion strains, locus YLR262C, strain YPT6, stronger effect = lower value 1.01 | S. cerevisiae deletion strains, locus YLR268W, strain sec22, stronger effect = lower value 1.06 | S. cerevisiae deletion strains, locus YLR320W, strain mms22, stronger effect = lower value 1.03 | S. cerevisiae deletion strains, locus YLR330W, strain CHS5, stronger effect = lower value 1 | S. cerevisiae deletion strains, locus YLR342W, strain FKS1 (second series), stronger effect = lower value 0.981 | S. cerevisiae deletion strains, locus YLR342W, strain FKS1, stronger effect = lower value 1.02 | S. cerevisiae deletion strains, locus YLR357W, strain rsc2, stronger effect = lower value 1 | S. cerevisiae deletion strains, locus YLR370C, strain arc18, stronger effect = lower value 1.02 | S. cerevisiae deletion strains, locus YLR371W, strain rom2, stronger effect = lower value 1.01 | S. cerevisiae deletion strains, locus YLR384C, strain iki3, stronger effect = lower value 1.01 | S. cerevisiae deletion strains, locus YLR418C, strain cdc73, stronger effect = lower value 0.985 | S. cerevisiae deletion strains, locus YML016C, strain PPZ1, stronger effect = lower value 1 | S. cerevisiae deletion strains, locus YML032C, strain rad52, stronger effect = lower value 1.03 | S. cerevisiae deletion strains, locus YML120C, strain ndi1, stronger effect = lower value 0.986 | S. cerevisiae deletion strains, locus YML124C, strain tub3, stronger effect = lower value 1 | S. cerevisiae deletion strains, locus YMR058W, strain fet3, stronger effect = lower value 1.02 | S. cerevisiae deletion strains, locus YMR078C, strain ctf18, stronger effect = lower value 0.998 | S. cerevisiae deletion strains, locus YMR125W, strain sto1, stronger effect = lower value 1.02 | S. cerevisiae deletion strains, locus YMR129W, stronger effect = lower value 1.02 | S. cerevisiae deletion strains, locus YMR205C, strain PFK2, stronger effect = lower value 1.02 | S. cerevisiae deletion strains, locus YMR223W, strain ubp8, stronger effect = lower value 0.971 | S. cerevisiae deletion strains, locus YMR231W, strain pep5, stronger effect = lower value 1 | S. cerevisiae deletion strains, locus YMR263W, strain SAP30, stronger effect = lower value 1.02 | S. cerevisiae deletion strains, locus YMR307W, strain GAS1, stronger effect = lower value 0.975 | S. cerevisiae deletion strains, locus YNL067W, strain RPL9B, stronger effect = lower value 1.02 | S. cerevisiae deletion strains, locus YNL071W, strain lat1, stronger effect = lower value 1.01 | S. cerevisiae deletion strains, locus YNL128W, strain TEP1, stronger effect = lower value 1 | S. cerevisiae deletion strains, locus YNL153C, strain GIM3, stronger effect = lower value 1.04 | S. cerevisiae deletion strains, locus YNL183C, strain NPR1, stronger effect = lower value 0.897 | S. cerevisiae deletion strains, locus YNL209W, strain ssb2, stronger effect = lower value 1.01 | S. cerevisiae deletion strains, locus YNL233W, strain BNI4, stronger effect = lower value 1.03 | S. cerevisiae deletion strains, locus YNL248C, strain rpa49, stronger effect = lower value 1.01 | S. cerevisiae deletion strains, locus YNL250W, strain rad50, stronger effect = lower value 0.997 | S. cerevisiae deletion strains, locus YNL271C, strain bni1, stronger effect = lower value 1.01 | S. cerevisiae deletion strains, locus YNL298W, strain CLA4, stronger effect = lower value 1.01 | S. cerevisiae deletion strains, locus YNL307C, strain MCK1, stronger effect = lower value 0.969 | S. cerevisiae deletion strains, locus YNL322C, strain KRE1 (second series), stronger effect = lower value 1.05 | S. cerevisiae deletion strains, locus YNL322C, strain KRE1, stronger effect = lower value 1 | S. cerevisiae deletion strains, locus YNR049C, strain mso1, stronger effect = lower value 1.02 | S. cerevisiae deletion strains, locus YNR052C, strain pop2, stronger effect = lower value 1.01 | S. cerevisiae deletion strains, locus YOL006C, strain TOP1, stronger effect = lower value 0.99 | S. cerevisiae deletion strains, locus YOL012C, strain htz1 1.01 | S. cerevisiae deletion strains, locus YOL147C, strain pex11, stronger effect = lower value 1.01 | S. cerevisiae deletion strains, locus YOR001W, strain rrp6, stronger effect = lower value 1.02 | S. cerevisiae deletion strains, locus YOR061W, strain CKA2, stronger effect = lower value 1.01 | S. cerevisiae deletion strains, locus YOR069W, strain VPS5, stronger effect = lower value 1.01 | S. cerevisiae deletion strains, locus YOR070C, strain gyp1, stronger effect = lower value 1.02 | S. cerevisiae deletion strains, locus YOR080W, strain dia2, stronger effect = lower value 1.04 | S. cerevisiae deletion strains, locus YOR083W, strain WHI5, stronger effect = lower value 1.02 | S. cerevisiae deletion strains, locus YOR106W, strain vam3, stronger effect = lower value 1.03 | S. cerevisiae deletion strains, locus YOR136W, strain idh2, stronger effect = lower value 0.993 | S. cerevisiae deletion strains, locus YOR144C, strain elg1, stronger effect = lower value 0.997 | S. cerevisiae deletion strains, locus YOR184W, strain ser1, stronger effect = lower value 0.956 | S. cerevisiae deletion strains, locus YOR231W, strain MKK1, stronger effect = lower value 0.981 | S. cerevisiae deletion strains, locus YOR265W, strain rbl2, stronger effect = lower value 1.01 | S. cerevisiae deletion strains, locus YOR270C, strain vph1, stronger effect = lower value 1.05 | S. cerevisiae deletion strains, locus YOR290C, strain snf2, stronger effect = lower value 1.03 | S. cerevisiae deletion strains, locus YOR316C, strain cot1, stronger effect = lower value 1 | S. cerevisiae deletion strains, locus YPL051W, strain arl3, stronger effect = lower value 1.01 | S. cerevisiae deletion strains, locus YPL055C, strain LGE1, stronger effect = lower value 0.989 | S. cerevisiae deletion strains, locus YPL078C, strain atp4, stronger effect = lower value 1.02 | S. cerevisiae deletion strains, locus YPL106C, strain sse1, stronger effect = lower value 1.07 | S. cerevisiae deletion strains, locus YPL240C, strain hsp82, stronger effect = lower value 0.985 | S. cerevisiae deletion strains, locus YPL241C, strain CIN2, stronger effect = lower value 1.01 | S. cerevisiae deletion strains, locus YPL256C, strain CLN2, stronger effect = lower value 0.974 | S. cerevisiae deletion strains, locus YPR119W, strain clb2, stronger effect = lower value 1 | S. cerevisiae deletion strains, locus YPR141C, strain kar3, stronger effect = lower value 0.996 | S. cerevisiae deletion strains, locus YPR163C, strain tif3, stronger effect = lower value 1.02 | S. cerevisiae deletion strains, locus YPR167C, strain met16, stronger effect = lower value 0.997 | S. cerevisiae deletion strains, strain wtn01, stronger effect = lower value 1.03 | S. cerevisiae strains, strain wild type, stronger effect = lower value 0.998
